Reference: the supplement of paper PMC3334620
The full ranking holds about 33,000 sequences; the median of “E-score (-0.5 to 0.5)” is about -0.032, and the highest 2% start at about 0.36. The sample holds the highest values, similar sequences and a random draw of the others, so the mix is not that of the screen.

Each sequence was assayed against T1, Sko1 (UniProt Q02100) (assay: PBM E-score (8-mer binding enrichment) (E-score (-0.5 to 0.5)); higher = stronger / more preferred TF binding). Details: protein concentration: 200 nM; construct: GST-full length.
T1 sequence: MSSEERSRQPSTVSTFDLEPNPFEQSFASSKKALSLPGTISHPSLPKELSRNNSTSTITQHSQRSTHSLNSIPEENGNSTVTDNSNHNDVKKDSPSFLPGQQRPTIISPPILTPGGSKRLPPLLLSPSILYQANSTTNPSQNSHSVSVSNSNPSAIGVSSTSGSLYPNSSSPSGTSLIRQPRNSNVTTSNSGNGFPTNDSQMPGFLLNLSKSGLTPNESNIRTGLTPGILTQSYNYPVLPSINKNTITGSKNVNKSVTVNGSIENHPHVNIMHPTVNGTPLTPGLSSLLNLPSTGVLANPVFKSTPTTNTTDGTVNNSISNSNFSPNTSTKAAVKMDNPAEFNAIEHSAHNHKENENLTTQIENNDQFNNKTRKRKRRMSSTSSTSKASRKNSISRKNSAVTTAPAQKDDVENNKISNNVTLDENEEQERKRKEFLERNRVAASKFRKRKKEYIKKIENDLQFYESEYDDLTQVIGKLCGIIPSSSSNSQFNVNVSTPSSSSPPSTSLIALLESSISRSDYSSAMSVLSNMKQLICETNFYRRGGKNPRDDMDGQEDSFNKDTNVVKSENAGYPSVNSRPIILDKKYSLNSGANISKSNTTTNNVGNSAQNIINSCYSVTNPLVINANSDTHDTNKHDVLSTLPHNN
In short: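 GST-tagged yeast TFs (full-length or DNA-binding domain) were made by PURExpress in vitro transcription/translation and applied at about 100-200 nM to universal all-10-mer Agilent arrays. The arrays were made double-stranded by primer extension, on fresh or once-stripped slides. Bound protein was detected with fluorescent anti-GST, and scans were normalised with masliner. Each ungapped eight-base word, pooled with its reverse complement, received an E-score (modified Wilcoxon-Mann-Whitney statistic) from the Universal PBM Analysis Suite.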

Sequence | PBM E-score
ATTGCGTG | 0.419
ACTATGAC | 0.342
GGACGTCC | -0.151
GGGGTAGA | -0.0788
GCCTACAA | -0.169
CACCAATG | 0.00918
CAACTTAC | 0.0405
ACGTACTA | 0.426
GTAACTGA | 0.126
ACCTGTCC | -0.267
CAAACGTA | 0.416
ACTCCACG | 0.0133
AATGACGG | 0.388
ACTACTGC | -0.0692
CGTCTAAG | 0.0318
GTGAGGTA | 0.0525
CAAGGTCA | -0.144
CTGGATGC | -0.36
GGCTGGCA | -0.303
AGTCATTA | 0.032
GTACCCCA | -0.19
AGCGTAAA | 0.189
GGGGCGAC | -0.228
GCGTAGTA | 0.279
AAGTTCCA | -0.0591
AAATGTCG | 0.159

Sequence | PBM E-score
CAGACGCA | 0.055
ACGCGTAC | 0.307
GCCAGCAA | -0.205
CCCAGCGC | -0.229
CATTGCAG | 0.0387
GGCCCCTA | -0.188
CCGACCGG | -0.294
ATACCGTG | -0.0765
CCGACTGA | -0.162
CTTACGAA | 0.275
ACGTAGAT | 0.452
ACGTGTAT | 0.414
ATCGCGTA | 0.326
AATGCTTA | -0.1
AACTGACA | 0.183
CCAAACCG | -0.149
CACGTATG | 0.426
CTACGTTA | 0.406
GCAGTAGA | -0.0999
AGTTGTGA | 0.0903
CAACGCAG | -0.0699
ACCGCCTC | -0.312
GTTGACGA | 0.212
CATGACGG | 0.326
GTTGAGCA | 0.0589
CCTAAGAG | -0.0999

Sequence | PBM E-score
CGTATTAA | 0.362
ATACGTAG | 0.471
CGTTCGAG | 0.189
GCGTGCGA | -0.0187
AGCTTAGG | -0.198
AGAGCAGC | -0.173
CTCGTCAC | 0.38
GTACGGTA | 0.207
CCTCTGCA | -0.229
GCGCGTCC | -0.15
ACGCGTCT | 0.192
CCGTGTCA | -0.186
CCGTAGCC | -0.259
CGCGTGTA | 0.227
ACGTAACC | 0.469
CGACGCCA | 0.174
ACCCATAA | -0.118
CCATCATA | 0.0672
GCTAAGCC | -0.23
CCTCGGCG | -0.0614
AAGGTATT | 0.131
CGTATTAG | 0.382
CGCACGTC | 0.333
GTGGCGCA | 0.0382
CACGTCGA | 0.278
AGGTGACC | -0.0978

Sequence | PBM E-score
AAGAAGTG | -0.0945
CCTACGGA | -0.182
ATATGCGC | 0.0277
GGATGAAA | 0.033
ATGATTCC | 0.169
AGACTACA | -0.158
ACGCGTAG | 0.259
ACCCGTAA | -0.00679
ACGTCGTG | 0.361
ACGTGAGG | 0.276
AATAGCCA | 0.204
GTGGCGTA | 0.325
GACGCGTA | 0.388
GTGATGTA | 0.397
AGCGTCAT | 0.445
ACGCAATG | 0.399
AGCTAGTG | -0.00092
GCGTATAC | 0.365
ACCGAGGC | -0.319
TAGTTACA | 0.0798
ACGTCACC | 0.489
CGTCGTCC | -0.0443
AGCGTAGA | -0.0243
ATAATTTA | 0.222
TCATTTCA | 0.181
CCTCATCC | -0.292

Sequence | PBM E-score
CCATTACC | -0.148
CGGACGTC | 0.292
ATACGACA | 0.363
ATGTATGG | 0.0987
CTATGTCA | 0.338
GGTAACAC | 0.0477
ACGTCAGA | 0.479
AGACGTCG | 0.21
GGACGAAA | -0.0622
GACACTGC | -0.0761
ACGTCTAC | 0.368
AAGGTGCT | -0.238
CGTAGACA | 0.264
AAGTCAGT | -0.0135
ACGTGGTG | 0.376
ACGTACGT | 0.473
TCCCGACA | -0.139
AAACGTAG | 0.393
AGGCACGA | 0.0425
TCTCGTAA | 0.276
CATTTTCC | 0.122
CATCATAA | 0.299
ACGTGCAT | 0.396
ATTGACGC | 0.319
AAAGACGA | 0.172
ACCATTGA | 0.0435

Sequence | PBM E-score
AGAGTAGC | -0.00834
CCCACGCC | -0.127
AATACGTA | 0.482
GACTTTGC | -0.117
GATTACCC | -0.0418
AGTCAGAA | -0.0299
AATACGGA | 0.138
CCGGTCAA | -0.12
ATCATGAC | 0.407
ATCTGAGA | -0.0991
ATTGTTAC | 0.362
ACTTTCGG | 0.0182
CATAGAAC | -0.15
TACGTAGA | 0.452
ACGACGGA | 0.0966
CCCCGTAG | -0.2
CGGACTGC | -0.0639
GTACATGA | 0.184
AGAACGTA | 0.366
CAGACGTC | 0.322
CTTCCTAC | -0.225
AAACGTGC | 0.231
CTACGTGC | 0.354
GGTATTAC | 0.204
ATGGAGGG | -0.334
GTGCATGA | 0.133

Sequence | PBM E-score
AAACGTTA | 0.3
AGCTCAAC | -0.147
ATACGCCC | -0.0909
GCACGTAA | 0.459
CACGTCGG | 0.183
CCCCACGA | -0.128
ATTCTAGG | 0.0401
TCGACGCA | 0.0313
ATACATCA | 0.382
GACTGGCC | -0.338
GGGTTGTA | -0.19
CGCATCAG | -0.0566
TAGCGTCA | 0.398
AGACAGTA | 0.0897
CCCTAAAG | -0.213
CGCAAGCA | 0.0501
ACTCAAAC | 0.0881
GTGACAAA | 0.167
GACGTTAC | 0.365
CCGGACTC | -0.16
